# Most compounds without a hit are left out; they make up all but 2.7% or so of the library.
# NadD block: inhibitors of S. aureus NadD, primary screen, biochemical, colorimetric, uHTS; Nicotinate-nucleotide adenylyltransferase NadD (Staphylococcus aureus N315); purified NadD enzyme, colorimetric absorbance read-out; inhibition, % at 20 µM; hit rate 0.78% among 360,000; in the data active means inhibition above about 26%
# aDG glyco up: activators of alpha-DG glycosylation, primary screen, uHTS, Pro5-aDG cells, AlphaScreen; alpha-DG glycosylation AlphaScreen (IIH6); 0% Pro5, 100% B10-LARGE cell signal; activation, % at 10 µM; hit rate 0.22% among 360,000; AID 624168, 2012;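 active means activation of at least 8% versus controls, or a plate z-score of at least 8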;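 further: Pro5 are CHO cells carrying HIG-tagged alpha-DG that lacks glycosylation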
# MPTP inh: mitochondrial permeability transition pore inhibitors, primary screen, biochemical, isolated mouse mitochondria, absorbance. Ca2+ swelling absorbance, 30 min. inhibition, % at 10 µM. hit rate 1.4% among 360,000;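 active means inhibition of 50% or more, scaled per plate between neutral and stimulator controls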;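 further: 0% = DMSO wells given calcium and 100% = 1 mM EGTA wells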
# H9c2 TAG inh: inhibitors of triacylglycerol accumulation, primary screen, cell-based, uHTS, fluorescence, H9c2. H9c2 cells, Nile Red lipid (TAG) fluorescence; cells loaded with 200 µM oleic acid. inhibition, % at 12.5 µM. hit rate 0.66% among 230,000. AID 651582, 2012;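 active means pattern-corrected inhibition of lipid staining of at least 50% with the nuclear-stain viability signal not falling by more than 50%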;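 further: 0% = DMSO wells and 100% = triacsin C control wells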
# MPTP counter: fluorescence retest of MPTP screen hits in isolated mitochondria, single concentration | membrane potential, Rhodamine 123 fluorescence | AID 624504, 2012 | hit rate 78% among 5,000 | shares compounds with MPTP inh | inhibition, % at 10 µM; in the data active means inhibition above about 22%;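 further: 0% = DMSO vehicle and 100% = positive control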
# MPTP abs DR: mitochondrial permeability transition pore inhibitors, dose response, biochemical, absorbance, uHTS hits | shares compounds with MPTP inh | isolated mitochondria swelling | IC50, µM | hit rate 58% among 780; in the data active means IC50 below about 20 µM
# MPTP cs DR: fluorescent counter-screen in isolated mitochondria, dose response, counter-screen for MPTP inhibitor project, biochemical, fluorescence, uHTS hits; isolated mitochondria counterscreen, fluorescence read-out; hit rate 49% among 780; IC50, µM; shares compounds with MPTP inh; in the data active means IC50 below about 80 µM
# * = called active by the depositor; i = inactive; nt = no result given.
SMILES,NadD block,aDG glyco up,MPTP inh,H9c2 TAG inh,MPTP counter,others
O=C(Nc1cccnc1Cl)c1cc(-c2cccc(O)c2)on1,3,0,81*,nt,-7,MPTP abs DR=>100;MPTP cs DR=>80
O=S(=O)(Nc1nc2ccccc2s1)c1cnc(Cl)c(Br)c1,0,0,90*,7,85*,
Cc1cccc(C)c1NC(=O)C1(C)CSCC(=O)N1CCC(C)C (configuration not stated),nt,0,0,nt,nt,
Cc1nnc(-c2cccc(Br)c2)c2cn(-c3ccccc3Cl)nc12,9,0,12,nt,nt,
Cc1c(Cl)cccc1NC(=S)NCCc1ccc(Cl)cc1,-5,0,85*,nt,81*,
Cc1cc(OCC(=O)Nc2cccc(S(=O)(=O)NC3=NCCCCC3)c2)ccc1Cl,-5,0,87*,nt,86*,
C/C(CC(=O)Nc1ccc(Cl)c(C(F)(F)F)c1)=N\NC(=O)c1cccc(O)c1,-2,0,2,nt,nt,
CCCS(=O)(=O)NC(=O)C1(C)CCCN(C(=O)c2cc(-c3cccs3)oc2C)C1 (configuration not stated),1,0,1,0,nt,
Cc1c(C)n(Cc2ccccc2)c2ccc(C(=O)OCCCN(C)C)cc12,-6,7,78*,nt,-3,
C=CCNC(=S)Nc1ccc(OC(F)F)c(Cl)c1,-2,0,2,nt,nt,
CC(NC(=O)Nc1cccc([N+](=O)[O-])c1)(C(F)(F)F)C(F)(F)F,-7,1,106*,nt,102*,
CC1CCC(C(C)C)C(OC(=O)COC(=O)c2cccn2C)C1 (configuration not stated),10,0,1,-27,nt,
CCc1cc2c(NCc3ccccc3)nc(C)nc2s1,-4,0,91*,-20,65*,
CCC(=O)Nc1ccccc1C(=O)C(=O)Nc1ccccc1,-1,0,0,nt,nt,
O=C1C=C(Nc2ccccc2)C(=O)c2ccccc21,0,3,1,nt,nt,
Cn1nc([N+](=O)[O-])c2c(-c3nc4ccccc4s3)c(N)n(C3CCCCC3)c2c1=O,29,0,72*,12,6,MPTP abs DR=i;MPTP cs DR=43*
O=C(NCc1cccc(C(F)(F)F)c1)c1cc(Cl)cc(Cl)c1,-2,0,100*,nt,88*,
Clc1ccc(-c2nc3ccccc3nc2-c2ccccc2)cc1,-9,0,55*,nt,-6,MPTP abs DR=19*;MPTP cs DR=>80
Cc1cc(OCC(=O)NC(Cc2ccc(Cl)cc2)C(=O)O)c2c(C)c(C)c(=O)oc2c1 (configuration not stated),1,0,2,nt,nt,
CCCCCn1c(N)c(-c2nc3ccccc3s2)c2c([N+](=O)[O-])nn(CC)c(=O)c21,-6,0,97*,nt,2,MPTP abs DR=11*;MPTP cs DR=<2.5*
c1ccc(CCNc2ncnc3ccccc23)cc1,3,8.7*,96*,-30,103*,
Cc1ccc(/C([O-])=C(/C(=S)Nc2ccc(SC(F)F)cc2)[n+]2ccccc2)cc1[N+](=O)[O-],-3,0,64*,15,80*,
Cc1cc(N2CCC(C)CC2)nc(NCc2ccccc2)n1,3,0,91*,nt,111*,
O=C(Nc1cc(S(=O)(=O)N2CCCCC2)ccc1Cl)c1ccccc1NS(=O)(=O)c1ccc(F)cc1,16,0,97*,nt,60*,
N#Cc1cc(NC(=O)c2ccc(Cl)cc2)ccc1Sc1ccccc1,-6,0,73*,-25,96*,
SMILES,NadD block,aDG glyco up,MPTP inh,H9c2 TAG inh,MPTP counter,others
C/C(=N\NC(=O)C(=O)Nc1ccc(C)c(Cl)c1)c1ccncc1,-2,1,55*,nt,8,MPTP abs DR=1.5*;MPTP cs DR=<2.5*
CCOC(=O)c1[nH]c2ccc(OCC)cc2c1NC(=O)CN1CCC2(CC1)OCCO2,-5,0,0,nt,nt,
COc1ccc(-c2ccc(C(=O)NCc3ccc(N4CCN(C)CC4)cc3)c3occc23)c(C)c1,1,6,2,8,nt,
CC(NC(=O)COC(=O)c1cc(NS(=O)(=O)c2ccc(Cl)c([N+](=O)[O-])c2)ccc1O)C1CC2CCC1C2 (configuration not stated),25,0,61*,nt,66*,
COc1cc(OC)c(C(=O)OC(C)C(=O)NCc2ccc3c(c2)OCO3)cc1OC (configuration not stated),-1,0,-2,5,nt,
CC(OC(=O)c1cc2ccccc2cc1O)C(=O)Nc1ccc(S(N)(=O)=O)cc1 (configuration not stated),-4,0,2,-6,nt,
COCCCn1c(C(=O)N2CCOCC2)cc2c(=O)n3cccc(C)c3nc21,-8,0,-1,22,nt,
Cc1ccc(OCC(=O)Nc2cccc(S(=O)(=O)N3CCCCCC3)c2)cc1C,-9,0,0,0,nt,
CN(C)c1ncnc2c1ncn2[C@H]1CN(Cc2ccc(-c3ccccc3)cc2)C[C@@H](CO)O1,-7,0,0,1,nt,
Cc1nc2cc(NS(=O)(=O)c3cccc(F)c3)ccc2s1,-2,0,-1,-6,nt,
CCC1SC(=NC(=O)c2ccc(Cl)c(Cl)c2)NC1=O (configuration not stated),-4,0,76*,nt,100*,
CC(=O)CCc1ccc(OCC(O)CNCCOc2ccc(C)cc2)cc1 (configuration not stated),-5,0,74*,nt,-9,MPTP abs DR=i;MPTP cs DR=>80
O=C(Nc1ccc([N+](=O)[O-])cc1)Nc1ccc(OC(F)F)c(Cl)c1,-7,-1,98*,nt,47*,
COC(=O)NC(NC(=S)Nc1ccc([N+](=O)[O-])cc1)C(Cl)(Cl)Cl (configuration not stated),1,0,93*,nt,80*,
O=C1C(c2cc(=O)c3ccccc3[nH]2)=C(O)c2ccccc21,-3,0,6,nt,nt,
COc1ccc(NC(=O)C2CCCN(S(=O)(=O)c3ccc4c(c3)CCCN4C(C)=O)C2)cc1Cl (configuration not stated),-5,1,-3,nt,nt,
CC(=O)c1c(C)[nH]c(C(=O)Nc2nc(-c3ccccc3)c(C)s2)c1C,11,0,79*,15,55*,
COc1ccc(COC(=O)c2sc3nc4n(c(=O)c3c2C)CCC4)cc1,-10,0,-1,23,nt,
Cc1ccc(NC(=O)Nc2ccc(F)c(Cl)c2)cc1,-6,0,96*,-27,88*,
C=C(C)CSc1nc2sc3c(c2c(=O)n1C1CCCCC1)CCN(C)C3,2,0,1,0,nt,
CCOc1ccc(NC(=O)c2c(NC(=O)CNCCN3CCOCC3)sc3c2CCC3)cc1,-5,3,-1,33,nt,
CCCCC#Cc1ccc(C(=O)NNC(=O)Nc2cc(Cl)cc(Cl)c2)o1,7,1,79*,5,77*,
Cc1nc(-c2ccc(F)cc2)c(CC(=O)NCC(=O)Nc2ccc(F)c(F)c2)s1,-2,0,1,-8,nt,

# From PubChem
